Data reported in PubChem BioAssay AID2546 (National Center for Advancing Translational Sciences (NCATS), 2010).
Where “and” joins values, the source holds several entries; their conditions need not be identical. Equal values may be shown once. Screen size: about 310,000 compounds; about 11,000 (3.5%) were called active. Inconclusive results (about 8%) are left out. The sample holds actives, similar compounds and a random draw of the others, so the mix is not that of the screen. Values without a mark were called inactive. Calls follow the shape of the dose curve; as a rule, active = well fitted inhibition curve with a large enough effect; inconclusive = small, poorly fitted or top-dose-only effect, or effect the other way; inactive = flat fitted curve, though single readings scatter.

test: VP16 counterscreen qHTS for inhibitors of ROR gamma transcriptional activity; conditions: Drosophila S2 Gal4-VP16 UAS-luciferase, luminescence, 20 h; series mostly up to 53.6 µM; activity, negative = inhibition: at the top concentration;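 also: Gal4-VP16 expression switched on by copper sulfate through the metallothionein promoter; nearly all actives have a fitted effect of over 50% in size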
% is scaled to controls: 0 for no effect and ±100 for the full control effect; potency is read from the fitted curve at half-maximal effect.

| SMILES | activity, negative = inhibition | Potency |
| --- | --- | --- |
| Oc1ccccc1C1=NN(c2ccccc2)C(c2ccccc2)C1 (stereo not given) | -26.6% |  |
| C=CCNC(=S)NNc1ncnc2sc3c(c12)CC(C)(C)OC3 |  | 7.08 µM (active) |
| COc1ccc(-n2cc(-c3ccccc3)c3c(=S)nc[nH]c32)cc1 |  | 1.12 µM (active) |
| CN(C)c1ccc(-c2nnc(-c3cccnc3)o2)cc1 | -28.8% |  |
| O=C(NC1CCCCC1)c1ccc2c(=O)n(CC3CCCO3)c(=O)[nH]c2c1 (stereo not given) | -5.27% |  |
| CCN(Cc1ccncc1)C(=O)CCc1ccccc1 | 2.93% |  |
| Cc1nc2ccc(S(=O)(=O)N(C)CC(=O)NC(C)c3ccccc3)cc2s1 (stereo not given) | 13.1% |  |
| O=C(c1cc(C(F)(F)F)cc(C(F)(F)F)c1)N1CCC2(CCCN(c3ccccn3)C2)CC1 |  | 12.6 µM (active) |
| CCc1cccc(CC)c1NC(=S)NCc1ccc2[nH]c(C)cc2c1 |  | 11.2 µM (active) |
| CN1CN(C)c2ccc([N+](=O)[O-])c3cccc1c23 | -1.56% |  |
| Cc1ccccc1NCC(=O)N/N=C\c1ccc([N+](=O)[O-])s1 | -17.2% |  |
| COc1ccc(NC(=O)c2cn(-c3ccccc3)nc2SC)cc1 | -0.895% |  |
| O=C(Nc1cccc(-c2nc3ccccc3[nH]2)c1)c1ccc(C(=O)Nc2cccc(-c3nc4ccccc4[nH]3)c2)cc1 |  | 2.82 µM (active) |
| COC(=O)CSc1nccc(-c2cccs2)n1 | -4.83% |  |
| CCC1Sc2ccc(S(=O)(=O)CCC(=O)NCc3cccs3)cc2NC1=O (stereo not given) | -3.04% |  |
| O=C(c1ccccc1F)N(Cc1ccccc1)Cc1ccccc1 | 5.22% |  |
| CC1CC(C)(C)NC(=S)N1CCC(=O)N1CCN(Cc2ccccc2)CC1 (stereo not given) | -2.35% |  |
| CCOCCCN(C)C1CCN(C(=O)c2oc3ccccc3c2NC(=O)COc2cccc(C)c2)CC1 | -2.07% |  |
| O=C(Nc1ccc(Sc2ccc(Br)cc2)cc1)c1ccco1 |  | 2.82 µM (active) |
| NC(=O)c1cc2ccccc2o/c1=N/NC(=O)c1cccc(F)c1 | -20.1% |  |
| Cc1cc(C(=O)CSc2nc(N)cc(=O)[nH]2)c(C)n1CCc1ccc(Cl)cc1 | -18.2% |  |
| COc1cc(NS(=O)(=O)c2ccc3ccccc3c2)c2ncccc2c1 |  | 708 nM (active) and 562 nM (active) |
| CC(=O)Nc1ccc(S(=O)(=O)N2N=NC3C2C2CC4C3(CN(C(=O)OC(C)(C)C)S4(=O)=O)O2)cc1 (stereo not given) | 2.47% |  |
| Cc1ccc(C)c(N2CCN(C(=O)CCCn3c(=O)c4cccn4c4cccnc43)CC2)c1 | -5.07% |  |
| S=c1[nH]nc(-c2ccco2)n1/N=C/c1ccccc1 | 0.747% |  |
| CCC(=O)Nc1nc(C)c(C(=O)Nc2cccc(Cl)c2)s1 | -4.36% |  |
| CC(=O)c1ccc(S(=O)(=O)N(C)CCCC(=O)N(C)Cc2ccccc2F)cc1 | 12.7% |  |
| CC(=O)c1nc2ccccc2n1Cc1ccccc1 | 3.73% |  |

| SMILES | activity, negative = inhibition | Potency |
| --- | --- | --- |
| Cn1c(CC(=O)Nc2ccc(F)cc2)nnc1SCC(=O)NC1CCCCC1 | 1.19% |  |
| C[C@H](NC(=O)OC(C)(C)C)c1nnc(SCC(N)=O)o1 | 8.92% |  |
| CC(C)C(=O)Nc1c2c(nn1-c1ccccc1)CSC2 | -3.16% |  |
| O=C(CCC(=O)Nc1ccccc1)N/N=C/c1ccccc1F | 19% |  |
| COc1ccc(C(C(=O)NC2CCCCC2)N(C(=O)c2snc(C(N)=O)c2N)c2ccccc2OC)cc1 (stereo not given) | 3.53% |  |
| Cc1nc([N+](=O)[O-])cn1CC(=O)Nc1ccc(Cl)cc1 | -5.36% |  |
| O=C1/C(=C\c2cccnc2)CN(Cc2ccccc2)C/C1=C\c1cccnc1 |  | 2 µM (active) |
| COC(=O)COc1ccc(S(=O)(=O)Nc2ccc(NC(C)=O)cc2)cc1 | -5.35% |  |
| COc1ccc(C2NC(=O)c3ccccc3N2)cc1 (stereo not given) | 3.54% |  |
| COC(=O)c1ccc(NC(=S)NN2CCOCC2)cc1 | -5.05% |  |
| C/C(=N\NC(N)=S)c1ccncc1 | -10.3% |  |
| COc1ccc(C(=O)COC(=O)Cn2cnc3c2c(=O)n(C)c(=O)n3C)c(OC)c1 | 0.743% |  |
| CCc1ccc(S(=O)(=O)Nc2cc3c(cc2N2CCCCC2)n(C)c(=O)c(=O)n3C)cc1 | 4.34% |  |
| COc1ccc(OCC(=O)Nc2ccc(N3CCC(C)CC3)cc2)cc1 | -2.59% |  |
| C#CC(CCN1CCCCC1)(OC)c1ccccc1 (stereo not given) | -3.36% |  |
| CC(C)CC(=O)N1CCN(Cc2cccc(Cl)c2)CC1 | -11.5% |  |
| CN(Cc1ccccc1)C(=O)C1CCCN(c2ncnc3c2nc2n3CCCCC2)C1 (stereo not given) | 3.49% |  |
| Cc1ccccc1OCC(=O)Nc1ccc(S(=O)(=O)N2CCOCC2)cc1 | 9.7% |  |
| CC(C)c1nc(SCC(=O)Nc2cccc(C(=O)O)c2)c2c3c(sc2n1)CCCC3 | 13% |  |
| CC(=O)CCC(=O)c1ccc2ccccc2c1 | -10.3% |  |
| CC(C)(C)OC(=O)N/N=C/c1cn(-c2ccccc2)nc1-c1cccnc1 | -14% |  |
| COc1cc(C)c(C)cc1S(=O)(=O)N1CCCc2ccccc21 | -8.46% |  |
| O=C(N/N=C/c1ccc(OCc2ccccc2)cc1)c1ccc(O)cc1 |  | 11.2 µM (active) |
| CCOC(=O)c1c(C)[nH]c(C(=O)NCc2ccccc2OC)c1C | -2.66% |  |
| O=C(CCCl)Nc1ccc(S(=O)(=O)NCc2ccco2)cc1 | -11.5% |  |
| Cc1ccc(NS(=O)(=O)c2ccc(C(C)(C)C)cc2)cn1 | 4.43% |  |
| COc1cc2c(cc1OC)/C(=C/C(=O)c1ccc(NC(C)=O)cc1)NCC2 | -3.3% |  |
